SKKanGAS inh: blocks kanamycin growth of S. pyogenes SKKanGAS strain; AID 1662; BacTiter-Glo, 6 h; hit rate 1.3% among 300,000; inhibition, % at 7.5 µM;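 active means mean replicate score, as percent of positive control median, at least 50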;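 further: strain carries kanamycin resistance gene driven by streptokinase promoter and grows in 40 µg/ml kanamycin; loss of luminescence reflects streptokinase promoter inhibition or plain growth inhibition; 0% = median of DMSO wells and 100% = positive control at its reference dose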
TIM10 inh: growth inhibitors of TIM10 yeast strain | S. cerevisiae TIM10 strain growth, BacTiter-Glo luminescence, 24 h | inhibition, % at 10 µM | hit rate 1.4% among 330,000;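 active means inhibition of 40% or more at the single tested concentration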;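 further: wild-type TIM10 isogenic control strain grown at permissive 25 °C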
tim23-1 inh: growth inhibitors of tim23-1 mutant yeast; S. cerevisiae tim23-1 growth, BacTiter-Glo luminescence, 24 h; inhibition, % at 20 µM; hit rate 1.3% among 330,000; AID 463212;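 active means growth inhibition of the mutant yeast at or above 50%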;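 further: temperature-sensitive mutant grown at 25 °C; plate controls were DMSO-treated mutant yeast for no effect and medium wells lacking yeast for full effect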
NALP1 inh: blocks the NALP1 inflammasome reconstituted in yeast; S. cerevisiae NALP1/ASC/caspase-1 growth, X-gal OD620, 72 h; inhibition, % at 10 µM; hit rate 0.61% among 280,000; in the data active means inhibition mostly above about 24%, no sharp cut-off; inactive means mostly below about 32%
PfHsp90 set2: inhibits growth of yeast expressing Plasmodium falciparum Hsp90; S. cerevisiae expressing PfHsp90, BacTiter-Glo ATP, 48 h; yeast lacking PDR1 and PDR3 efflux regulators; inhibition, % at 9.4 µM; hit rate 0.32% among 310,000;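 active means every replicate shows inhibition above about 80%, whatever the replicate mean, limit read from the data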;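 further: 0% = DMSO neutral controls and 100% = 20 µM radicicol positive controls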
tim10-1 inh: growth inhibitors of tim10-1 mutant yeast | S. cerevisiae tim10-1 ts strain growth, BacTiter-Glo, 24 h | inhibition, % at 20 µM | hit rate 2.2% among 330,000;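 active means inhibition of at least 40%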;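 further: mutant grown at 25 °C; 0% = DMSO wells with yeast and 100% = wells holding no yeast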
tim10-1 confirm: confirmation of tim10-1 mutant yeast growth inhibitors; hit rate 56% among 7,400; inhibition, % at 20 µM; S. cerevisiae tim10-1 ts strain growth, BacTiter-Glo, 24 h; shares compounds with tim10-1 inh;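 active means inhibition of yeast growth at or above a set limit in either of two repeat tests at 20 µM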;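 further: tim10-1 mutant grown at permissive 25 °C to find synthetic lethal compounds; 0% = DMSO yeast wells and 100% = medium wells without yeast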
An asterisk follows results filed as active; x = not tested or not shown. An excerpt weighted towards active compounds, which were near 4.8% of everything screened.

SMILES	SKKanGAS inh	TIM10 inh	tim23-1 inh	NALP1 inh	PfHsp90 set2	tim10-1 inh	tim10-1 confirm
C=C(C)CNC(=S)N/N=C/C1=CCC2CC1C2(C)C (stereo not drawn)	-3	19	33	23	-25	17	x
O=S(=O)(NCCSc1ccc(Cl)cc1)c1ccc2c(c1)OCCO2	2	24	30	15	-11	56*	49*
Cc1cccc(C(=O)O/N=C(/c2ccccc2)c2ccncc2)c1	-3	31	37	-2	x	41*	42*
CN(c1ccccc1)S(=O)(=O)c1cccc(C(=O)NCCc2c[nH]c3ccccc23)c1	2	21	5	x	4	12	x
C/C(=N/NC(=O)c1ccc(C(C)(C)C)cc1)c1ccccn1	106*	4	41	x	-18	47*	15
O/N=C/c1ccc(OCc2ccccc2F)c(Cl)c1	-13	4	38	26	-21	41*	11
COCCSc1nnc(-c2cccc(C#N)c2)n1C	-1	-5	2	10	3	-3	x
Cc1ccc(NC(=S)/N=C(\N)Nc2nc(C)c3cc(C)c(C)cc3n2)cc1C	40	7	13	-8	-5	18	x
O=C(Cn1nnc(-c2ccccc2)n1)NNC(=O)c1cccc([N+](=O)[O-])c1	1	7	1	8	8	-10	x
O=C(Nc1nc(-c2ccccn2)cs1)c1ccc(Cl)s1	102*	0	35	98*	66	51*	30
Cn1c2ccccc2c(=O)c2cc(C#Cc3ccc(N)cc3)ccc21	85*	28	19	1	3	30	x
COc1ccc(S(=O)(=O)N2CN(Cc3ccco3)c3nc4ccccc4nc32)cc1	23	20	27	17	-14	47*	27
Cc1ccc(-c2nc(NCc3cccnc3)c3ccccc3n2)cc1	-1	11	38	15	27	46*	30
CCOC(=O)CC(=O)CSc1nc2c(c(-c3cccs3)c1C#N)CCC2	-11	26	41	x	-4	42*	33*
CCC(C)Oc1nc(C)cc(C)c1S(=O)(=O)c1ccccc1C (stereo not drawn)	5	24	42	-7	6	44*	23
CCOC(=O)Cn1nnnc1C(CC)N(Cc1ccccc1)Cc1cc2cc(C)ccc2[nH]c1=O (stereo not drawn)	3	19	26	4	-20	16	x
O=C(Oc1cc2oc(=O)c3c(c2cc1Cl)CCCC3)c1cccs1	31	23	31	16	-4	43*	17
CC1(C)CC2CC(C)(CN2C(=O)C23CCC(C)(C(=O)C2)C3(C)C)C1 (stereo not drawn)	-6	-10	23	29	-4	43*	14
COC(=O)c1ccc(/C=C2/SC(=S)N(CCC(=O)N3CCOCC3)C2=O)cc1	1	16	13	-21	-19	-15	x
Cc1c(NC(=O)COc2ccc(C(C)C)cc2)c(=O)n(-c2ccccc2)n1C	2	-2	6	-4	1	-10	x
COc1ccccc1NC(=O)CSC1CC(=O)N(c2ccc3c(c2)OCO3)C1=O (stereo not drawn)	-7	20	31	31*	3	47*	45*
O=C(c1csc2c1CCCC2)N1CCN(c2cccc(C(F)(F)F)c2)CC1	14	30	33	-7	x	56*	33*
CCCNC(=O)c1ccc(N2CCC3(CC2)CC(c2cccc(Br)c2)=NO3)c(NC(=O)c2cccc(OC)c2)c1	26	-4	2	x	-18	-8	x
CC(=O)NNc1nc(-c2ccccc2)c2cc(Br)ccc2n1	0	11	-24	x	x	10	x
COc1ccc(N2CCSC2C(=O)NN)cc1 (stereo not drawn)	3	-3	1	18	1	-1	x
SMILES	SKKanGAS inh	TIM10 inh	tim23-1 inh	NALP1 inh	PfHsp90 set2	tim10-1 inh	tim10-1 confirm
O=C(O)c1cc(-c2ccccc2)nn1CC1CC(c2cccnc2)=NO1 (stereo not drawn)	1	-4	-1	x	-14	-4	x
O=[N+]([O-])c1ccc(NN=Cc2ccccc2O)nc1	x	x	x	x	-17	x	x
COCC(=O)Nc1c(C(=O)Nc2ccc3c(c2)OCO3)oc2ccccc12	-10	0	6	21	0	-12	x
COc1cccc(Nc2nc(N)nc(-c3oc4ccccc4c3C)n2)c1	7	15	8	-3	14	18	x
CNC(=S)NNC(=O)c1cc(-c2cccnc2)nc2ccccc12	21	34	49	-3	55	49*	40*
Cc1cccc(-c2cc(C(=O)Nc3cccnc3)c3ccccc3n2)c1	1	24	43	-3	0	40*	19
COc1ccc(Cl)cc1NC(=O)CSc1nc(C)cc(C)n1	6	-1	30	23	2	41*	17
O=C(O)C1CC(=O)N(CCOc2ccccc2)C1 (stereo not drawn)	-7	-13	7	7	-12	1	x
CC1(C)CCCN(C(=O)c2ccc3c(c2NCCO)C(=O)c2ccccc2C3=O)C1	4	28	43	28	5	43*	22
Cc1cc(C)c(NC(=O)c2cccc3c2C(=O)N(C2CCCCC2)C3)c(C)c1	2	19	33	3	-33	49*	14
CC1(C)N=C(N)N=C(N)N1c1ccc(C(=O)O)cc1	-3	x	x	-2	x	x	x
NC(=O)c1cc[n+](CC2=C(C(=O)O)N3C(=O)[C@@H](NC(=O)C(c4ccccc4)S(=O)(=O)[O-])[C@H]3SC2)cc1 (stereo partly drawn)	-8	-2	-4	18	-17	-19	x
O=c1c2c([nH]n1-c1ccccc1)CCCC2	-6	20	39	0	-32	46*	27
CCOC(=O)c1c(NC(C)=O)sc2c(O)c(Br)cc(Br)c12	15	x	x	23	-92	x	x
CC(C)SCc1cc(N2CCCC2)nc(-c2ccccc2)n1	-13	22	18	-6	-5	18	x
Cc1ccc(-n2nc3c4c(cccc4c2=O)-c2ccccc2-3)cc1	9	19	7	-14	x	42*	23
COc1ccc(C(=O)c2c[nH]c(C(=O)NCC3CCCO3)c2)cc1 (stereo not drawn)	9	0	24	15	9	29	x
CC(C)(C)Nc1nc(SCC(=O)Nc2ccccc2)nc(N2CCOCC2)n1	-2	13	18	-12	4	46*	-6
CCOC(=O)/C(C#N)=C1\SS/C(=C(/C#N)C(=O)OCC)S1	-7	13	21	80*	x	41*	36*
CCOC(=O)c1nnn(-c2ccccc2)c1C	-5	7	11	15	-10	10	x
Cc1cccn2cc(-c3ccc(S(=O)(=O)N4CCOCC4)cc3)nc12	-2	37	20	7	-2	34	x
CCCCc1ccc(NC(=O)CC(C)(C)C)cc1	6	3	21	33	11	2	x

Source: PubChem BioAssay (several laboratories)
